Holding throughout (assay): NCI-60 one-dose screen, 48 h (100 = growth as untreated, 0 = no growth, -100 = all killed)
Assay [1] has as its system NCI-H23 lung. To be noted: 10 µM unless noted.
The subject of assay [2] is NCI-H226 lung. To be noted: 10 µM unless noted.
In assay [3] the test system is NCI-H322M lung. The note with it: 10 µM unless noted.
In assay [4] the test system is HOP-62 NSCLC. The note with it: 10 µM unless noted.
For assay [5], the system named is NCI-H460 lung. The note with it: 10 µM unless noted.
Assay [6] has as its system NCI-H522 lung. The note with it: 10 µM unless noted.
Assay [7] concerns A549/ATCC NSCLC. To be noted: 10 µM unless noted.
Assay [8] relates to 786-0 renal. The note with it: 10 µM unless noted.
Assay [9] concerns COLO 205 colon. The note with it: 10 µM unless noted.
In assay [10] the test system is DU-145 prostate. The note with it: 10 µM unless noted.
The subject of assay [11] is MDA-MB-231 breast. To be noted: 10 µM unless noted.
The test system of assay [12] is RXF 393 renal. The note with it: 10 µM unless noted.
Assay [13] has as its system SF-268 CNS. To be noted: 10 µM unless noted.
The subject of assay [14] is SF-295 CNS. The note with it: 10 µM unless noted.
Assay [15] relates to SF-539 CNS. The note with it: 10 µM unless noted.
Assay [16] has as its system UACC-257 melanoma. The note with it: 10 µM unless noted.
The test system of assay [17] is MALME-3M melanoma. To be noted: 10 µM unless noted.
The subject of assay [18] is M14 melanoma. To be noted: 10 µM unless noted.
The subject of assay [19] is K-562 leukemia. To be noted: 10 µM unless noted.
Assay [20] has as its system HOP-92 NSCLC. The note with it: 10 µM.

About 83,000 compounds went through this panel and 20% of them were active in at least one assay; those are over-represented in the sample as a whole.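 Method: cells in 96-well plates; compound added at one concentration; 48 h incubation; percent growth measured; values under 10 scored active.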 A number with no mark means an inactive call. Calls of active or inactive are those of the source.

Data on nine compounds can be found in PubChem BioAssay (NCI).

For the compound `COc1cc(OC)cc(C(=O)Nc2sc3c(c2C(N)=O)CCC(=O)C3)c1`, the growth was 19.1% in assay [1]; 86% in [2]; 98.6% in [3]; 60% in assay [4]; 57.9% in assay [5]; 5.02% (active) in [6]. The growth was 95.8% in assay [7]; 85% in assay [8]; 47.2% in assay [9]; 99.4% in assay [10]; 52.4% in assay [11]; 85.1% in assay [12]. The growth was 30.7% in assay [13], 65.3% in assay [14], 16.6% in [15] and 53.2% in assay [16].
With `COc1cccc(C(=O)Nc2cccc(C#Cc3cccc4[nH]nc(N)c34)c2)c1`, the growth in assay [1] is 66.7%; in assay [2], 49.2%; in [3] it was 84.2%; in [4], 63.4%; in assay [5], 44.8%; in [6] it was 21.1%. Further, the growth in [7] is 51.1%; in assay [8], 80.2%; in assay [9], 67.6%; in assay [10], 70.8%; in [17], 79.4%; in [11] it was 38.6%. Moreover, the growth in assay [12] is -19.5% (active); in [13], 53%; in assay [14], 54.9%; in [15], 36.1%; in assay [16], 82.8%; in assay [18], 32.6%.
As to `COc1ccc(S(=O)(=O)NCCCNc2nccc(-c3cn(C(C)(C)C)nc3-c3ccc(Cl)c(OC)c3)n2)cc1`, the growth in assay [1] is 87.7%; in assay [2] it was 73.6%; in [3] it was 82.5%; in assay [4] it was 63.3%; in assay [5], 84.9%; in assay [7], 64.4%. Moreover, the growth in assay [8] is 79.7%; in [9], 105%; in [10] it was 72.3%; in [19] it was 59.7%; in assay [17], 92.7%; in assay [11] it was 43.8%. Besides, the growth in assay [12] is -0.734% (active); in assay [13] it was 57.9%; in assay [14], 91.2%; in assay [15], 89.8%; in assay [16], 104%; in assay [18], 92.8%.
With `COc1ccc(Oc2ccc(/C=N/NC(=O)CSc3nc4ccccc4c(=O)n3-c3ccc(Cl)cc3)cc2)cc1`, the growth in assay [1] was 41.6%; in assay [3], 84.7%; in assay [4], 73.3%; in assay [5], 11.2%; in [20] it was 77.3%; in assay [6], 51.3%. Besides, the growth in [7] was 47%; in [8] it was 25.2%; in [9] it was 72.8%; in [10] it was 49.2%; in assay [19], 58.4%; in assay [17] it was 63.9%. Moreover, the growth is 46.7% in [11]; 57.9% in assay [13]; 67.7% in assay [14]; 32.2% in assay [15]; 94.7% in assay [16].
Turning to `CCNC(=O)N1CCc2cc(OC)c(OCCc3ccc(OC)nc3)cc2C1c1ccc(C)cc1C` (stereo unspecified), the growth in assay [1] was 13%; in assay [3], 38%; in [4] it was 21.8%; in assay [5], 1.74% (active); in assay [6], -34% (active); in [7] it was 4.74% (active). Moreover, the growth in assay [8] is 6.15% (active); in assay [9], 7.67% (active); in assay [10] it was 12%; in [19] it was 11%; in assay [17], 51.5%; in assay [11], 15%. Further, the growth in assay [12] is 2.44% (active); in assay [13] it was 20.7%; in assay [14] it was 7.92% (active); in assay [15], 5.2% (active); in assay [16] it was 41.9%; in assay [18] it was 12.9%.
On to `Nc1nc(Nc2ccccc2SSc2ccccc2Nc2nc(N)nc(-c3ccc4ccccc4c3)n2)nc(-c2ccc3ccccc3c2)n1`, for which the growth in assay [1] was 49.9%; in assay [2], 59%; in assay [3], 91.7%; in assay [4], 28.8%; in assay [5] it was 61.1%; in [7], 2.94% (active). For the same compound, the growth in [8] is 82.6%; in [9] it was 106%; in assay [10], 60.7%; in [19], 69.7%; in [17], 93.1%; in assay [11], 60.9%. Besides, the growth in [12] was 79.5%; in assay [13], 74.9%; in assay [14], 67.7%; in assay [15] it was 99%; in assay [16] it was 112%; in assay [18], 95%.
With `NC(N)=Nc1ccc(Oc2cccc(NC(N)=Nc3ccc(Br)cc3)c2)cn1`, the growth in [1] was 61.1%; in assay [3], 65.1%; in [4] it was 65.6%; in assay [5] it was 46.7%; in [20] it was 29%; in assay [6] it was 46.9%. The growth is 53.5% in assay [7]; 68.7% in [8]; 16.5% in [9]; 80.4% in assay [10]; 52.4% in assay [19]; 69.8% in [17]. For the same compound, the growth in assay [11] is 76.8%; in assay [13], 28.2%; in assay [14], 44.4%; in [15] it was 48.7%; in assay [16], 77.9%.
Consider `C=C(C)[C@@H]1CC[C@]2(C(=O)NCCCCCN(CCC#N)CCC#N)CC[C@]3(C)[C@H](CC[C@@H]4[C@@]5(C)CCC(=O)C(C)(C)[C@@H]5CC[C@]43C)[C@@H]12`, for which the growth in assay [1] was 95.3%; in assay [2], 92.8%; in assay [3], 116%; in assay [4] it was 82.6%; in [5], 87.5%; in [7] it was 90.9%. In addition, the growth in assay [8] was 92%; in [10] it was 96.2%; in assay [19], 96.9%; in assay [17], 119%; in assay [11], 107%; in assay [12], 58.2%. Further, the growth in assay [13] was 81.5%; in assay [14], 99.6%; in assay [15] it was 101%; in assay [16], 103%; in assay [18], 97.6%.
`O=C1C(c2ccccc2)=C(N2CCc3ccccc32)OC1(Cl)Cl`: the growth in assay [1] was 60.1%; in assay [3], 86.3%; in assay [4], 98.1%; in assay [5] it was 88.2%; in assay [6], 75.3%; in assay [7], 85%. Besides, the growth in assay [8] was 60.1%; in assay [9] it was -8.41% (active); in [10], 69.4%; in [19], 8.28% (active); in [17], -27.3% (active); in assay [11], 82%. Also, the growth in [12] is 33.3%; in assay [13], 83.1%; in assay [14] it was 83.6%; in assay [15], 75.8%; in [16] it was 91.4%.
